Experimental data taken from PubChem BioAssay (NCATS).
Where “and” joins values, the source holds several entries; their conditions need not be identical. Equal entries are not always repeated. Inconclusive results are not listed. Entries that show only a call come without a potency. Calls of active or inactive are those of the source. Calls come from the whole dose curve; as a rule, active = well fitted curve in the direction sought with a large enough effect; inconclusive = small, poorly fitted or top-dose-only effect, or another doubt; inactive = no such curve, though single readings can be large; an effect the other way counts as inactive or inconclusive.

Experiments:
[1] = target: Voltage-gated inwardly rectifying potassium channel KCNH2 (Homo sapiens) (UniProt Q12809); experiment: qHTS Assay for Small Molecule Inhibitors of the Human hERG Channel Activity (AID 588834);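 note: lower thallium flux fluorescence means stronger hERG block; nearly all actives have a fitted effect of over 50% in size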; note: potency is the fitted concentration of half-maximal effect
Sequence of Voltage-gated inwardly rectifying potassium channel KCNH2 (Homo sapiens) (Q12809 whole entry, looked up): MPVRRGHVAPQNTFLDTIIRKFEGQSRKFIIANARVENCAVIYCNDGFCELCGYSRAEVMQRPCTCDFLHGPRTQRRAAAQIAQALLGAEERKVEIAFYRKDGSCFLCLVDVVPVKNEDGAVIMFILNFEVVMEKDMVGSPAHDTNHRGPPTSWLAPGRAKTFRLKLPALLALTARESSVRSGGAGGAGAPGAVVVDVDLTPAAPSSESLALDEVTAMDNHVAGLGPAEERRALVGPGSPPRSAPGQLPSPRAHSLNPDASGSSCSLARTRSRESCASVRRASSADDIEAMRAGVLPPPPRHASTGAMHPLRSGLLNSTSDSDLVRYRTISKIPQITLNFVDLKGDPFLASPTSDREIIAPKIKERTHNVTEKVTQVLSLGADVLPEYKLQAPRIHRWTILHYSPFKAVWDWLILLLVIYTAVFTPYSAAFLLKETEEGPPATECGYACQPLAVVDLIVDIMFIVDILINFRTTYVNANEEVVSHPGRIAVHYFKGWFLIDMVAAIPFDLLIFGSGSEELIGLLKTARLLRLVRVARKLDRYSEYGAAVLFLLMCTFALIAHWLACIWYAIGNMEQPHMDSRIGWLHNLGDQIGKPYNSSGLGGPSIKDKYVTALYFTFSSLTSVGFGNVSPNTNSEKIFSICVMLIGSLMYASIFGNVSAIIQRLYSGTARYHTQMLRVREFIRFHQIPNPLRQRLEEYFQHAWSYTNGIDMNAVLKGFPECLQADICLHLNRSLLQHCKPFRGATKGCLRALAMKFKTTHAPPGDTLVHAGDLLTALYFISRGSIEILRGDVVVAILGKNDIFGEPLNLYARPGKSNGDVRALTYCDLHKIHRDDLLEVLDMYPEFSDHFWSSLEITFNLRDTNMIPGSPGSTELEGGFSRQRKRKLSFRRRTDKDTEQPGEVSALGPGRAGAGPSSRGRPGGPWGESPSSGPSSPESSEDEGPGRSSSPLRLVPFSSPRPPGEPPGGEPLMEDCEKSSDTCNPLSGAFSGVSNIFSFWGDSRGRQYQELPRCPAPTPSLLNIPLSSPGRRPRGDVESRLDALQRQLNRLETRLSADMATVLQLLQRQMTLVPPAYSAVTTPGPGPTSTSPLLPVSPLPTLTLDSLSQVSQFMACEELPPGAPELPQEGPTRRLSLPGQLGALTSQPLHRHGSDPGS
Procedure, shortened: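 Cells were infected with hERG-BacMam virus for 4 hrs at room temperature, grown overnight, then seeded at 2000/well. After dye loading and roughly 10 min compound treatment, thallium influx was triggered and fluorescence recorded.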

[2] = S16 Schwann cell viability assay (CellTiter-Glo assay) (AID 624031); note: nearly all actives have a fitted effect of over 70% in size; note: potency is the fitted concentration of half-maximal effect
Procedure, shortened: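 Following overnight culture in 10% FBS DMEM, parental S16 rat Schwann cells are dosed for 24 h at 37 °C. Viability is read as CellTiter-Glo luminescence and expressed as % activity relative to DMSO (0%) and no-cell wells.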

[3] = target: Luciferin 4-monooxygenase (Photinus pyralis) (UniProt P08659); experiment: Biochemical firefly luciferase enzyme assay for NPC (AID 624030);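 note: purified P. pyralis luciferase at 10 nM with luciferin and ATP substrate; series mostly up to about 59 µM; nearly all actives have a fitted effect of over 70% in size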
Sequence of Luciferin 4-monooxygenase (Photinus pyralis) (P08659 whole entry, looked up): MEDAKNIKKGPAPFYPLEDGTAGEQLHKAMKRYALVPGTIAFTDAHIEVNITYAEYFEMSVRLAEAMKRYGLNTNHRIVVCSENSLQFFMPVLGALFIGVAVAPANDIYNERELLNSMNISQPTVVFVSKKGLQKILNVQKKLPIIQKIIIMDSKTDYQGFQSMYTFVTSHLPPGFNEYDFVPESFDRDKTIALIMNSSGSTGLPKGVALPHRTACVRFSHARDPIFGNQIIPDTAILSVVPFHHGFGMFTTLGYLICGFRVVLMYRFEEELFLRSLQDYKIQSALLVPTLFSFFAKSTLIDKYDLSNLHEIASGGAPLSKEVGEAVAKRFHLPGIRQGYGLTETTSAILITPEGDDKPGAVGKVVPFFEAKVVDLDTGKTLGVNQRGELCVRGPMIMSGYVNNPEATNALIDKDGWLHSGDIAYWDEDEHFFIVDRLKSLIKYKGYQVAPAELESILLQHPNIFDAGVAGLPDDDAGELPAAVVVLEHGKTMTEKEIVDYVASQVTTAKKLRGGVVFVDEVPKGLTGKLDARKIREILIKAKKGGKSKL
Procedure, shortened: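 Purified P. pyralis luciferase at 10 nM in 50 mM Tris Acetate (final), luminescence read within 5 minutes of enzyme addition to compounds. Activity normalised to PTC124 versus DMSO; concentration-response curves classed by r2, magnitude and activity.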

O=C(O)c1cc2cc(Cc3cccnc3)ccc2o1
Potency [1]: inactive
Potency [2]: inactive

CCN(CC)C(=O)/C(C#N)=C/c1cc(O)c(O)c([N+](=O)[O-])c1
Potency [1]: inactive
Potency [2]: inactive

Cc1c(C(C)C)c(=O)n(-c2ccccc2)n1C
Potency [1]: inactive
Potency [2]: inactive

C[N+]1(CCCCC[N+]2(C)CCCC2)CCCC1
Potency [1]: inactive
Potency [2]: inactive

C[C@@H]1CN(CCCn2c3ccccc3c3ccccc32)C[C@H](C)N1
Potency [1]: 10 µM (active)
Potency [3]: inactive
Potency [2]: 32.2 µM (active)

OC(CCN1CCCCC1)(c1ccccc1)c1ccccc1
Potency [1]: 14.1 µM (active)
Potency [3]: inactive
Potency [2]: inactive

CC1(C)CCC(NC(=O)[C@@H](N)CCC(=O)O)CC1
Potency [1]: inactive
Potency [2]: inactive

CC(=O)N(O)CCCCCNC(=O)CCC(=O)N(O)CCCCCNC(=O)CCC(=O)N(O)CCCCCN
Potency [1]: inactive
Potency [3]: inactive
Potency [2]: inactive

CN1C2CCC1CC(OC(=O)c1c[nH]c3ccccc13)C2 (stereo unspecified)
Potency [1]: 11.2 µM (active) and 5.62 µM (active)
Potency [3]: inactive
Potency [2]: inactive

O=C(OCCOCCO)c1ccccc1Nc1cccc(C(F)(F)F)c1
Potency [1]: inactive
Potency [3]: inactive
Potency [2]: inactive

CCCCOc1cc(C(=O)NCCN(CC)CC)c2ccccc2n1
Potency [1]: 4.47 µM (active)
Potency [3]: inactive
Potency [2]: inactive

CCCCCCCCCCCCCCNCCO
Potency [1]: inactive
Potency [2]: inactive

CCCCCC=CCC=CCCCCCCCC(=O)OCC
Potency [1]: inactive
Potency [3]: inactive
Potency [2]: inactive

C1CCc2nnnn2CC1
Potency [1]: inactive
Potency [2]: inactive

C#C[C@]1(OC(C)=O)CC[C@H]2[C@@H]3CCC4=C[C@@H](OC(C)=O)CC[C@@H]4[C@H]3CC[C@@]21C
Potency [1]: inactive
Potency [2]: inactive

O=C(Nc1ccc(Oc2ccc(Cl)cc2)c(Cl)c1)c1cc(I)cc(I)c1O
Potency [1]: inactive
Potency [2]: inactive

COc1c2occc2c(OC)c2c(=O)cc(C)oc12
Potency [1]: inactive
Potency [3]: inactive
Potency [2]: inactive

CCOC(=O)n1ccn(C)c1=S
Potency [1]: inactive
Potency [3]: inactive
Potency [2]: inactive

CNCCC=C1c2ccccc2CCc2ccccc21
Potency [1]: 7.94 µM (active)
Potency [3]: inactive
Potency [2]: 10.2 µM (active)

O=C(CCN1CCC(c2ccccc2)C1)c1ccc2c(c1)OCCO2 (stereo unspecified)
Potency [1]: 15.8 µM (active)
Potency [2]: 28.7 µM (active)

COCc1c(C(C)C)nc(C(C)C)c(/C=C/[C@@H](O)C[C@@H](O)CC(=O)O)c1-c1ccc(F)cc1
Potency [1]: inactive
Potency [2]: inactive

CN(C)CCOc1ccccc1Cc1ccccc1
Potency [1]: 3.55 µM (active)
Potency [3]: inactive
Potency [2]: inactive

CN(C)CCCOc1nn(Cc2ccccc2)c2ccccc12
Potency [1]: 5.01 µM (active)
Potency [2]: inactive

Nc1ccc(/C=C/c2ccc(N)cc2S(=O)(=O)O)c(S(=O)(=O)O)c1
Potency [1]: inactive
Potency [2]: inactive

CCC(C(=O)OCCN(CC)CC)c1ccccc1 (stereo unspecified)
Potency [1]: inactive
Potency [3]: inactive
Potency [2]: inactive

CCCCCCCCCCCCCCCC[N+](C)(C)CC
Potency [3]: inactive
Potency [2]: 32.2 µM (active)

CC(C)COC(=O)c1ccc(N)cc1
Potency [1]: inactive
Potency [2]: inactive

CNCCC(Oc1ccccc1C)c1ccccc1 (stereo unspecified)
Potency [3]: inactive

CCOC(=O)c1cccc(N)c1
Potency [1]: inactive
Potency [2]: inactive

Clc1ccc2c(c1)CCc1cccnc1C2=C1CCNCC1
Potency [3]: inactive

Cc1onc(-c2c(Cl)cccc2Cl)c1C(=O)N[C@@H]1C(=O)N2[C@@H]1SC(C)(C)[C@@H]2C(=O)O
Potency [3]: inactive
